Laboratory results as given in ChEMBL document CHEMBL1157539, “Thousands of chemical starting points for antimalarial lead identification” (Nature, 2010).

What follows are compounds tested on Plasmodium falciparum (assay: GSK_TCMDC: Inhibition of Plasmodium falciparum 3D7 in whole red blood cells, using parasite LDH activity as an index of growth. Test compounds present at 2uM).
Assay type: functional

Structure (SMILES)	Inhibition [%]
CN(C(=O)/C=C/c1c(Cl)cccc1Cl)C1CCN(CCCCCNC(=O)/C=C/c2ccc(Cl)c(Cl)c2)CC1	92
Cc1cc(-c2ccc3c(c2)CCN(CCC2CCC(NC(=O)/C=C/c4ccc(F)cc4)CC2)CC3)on1.Cl (stereo not drawn)	98
Cc1ccc(C(CC(=O)Nc2nccs2)c2ccc(OC(C)C)cc2)cc1 (stereo not drawn)	94
O=C(Cn1c(CCc2cccc(F)c2F)cc(=O)c2ccccc21)N(CCN1CCCCC1)Cc1ccc(-c2ccc(C(F)(F)F)cc2)cc1.O=C(O)C(O)C(O)C(=O)O	100
NC1=NC(c2ccccc2)(c2ccccc2)C(=O)N1Cc1ccccc1Br.O=CO	93
Cc1cccc2nc(-c3cccc(-c4cccc(NC(=O)CNc5ccc(C(N)=O)cc5)c4)c3)[nH]c12	100
Cc1c(S(=O)(=O)Nc2ccc3nccc(N4CCN[C@H](C)C4)c3c2)sc2ccc(Cl)cc12.Cl	96
Cl.O=C(c1cccc(COc2ccc3c(c2)CCN(C2CCCC2)CC3)c1)N1CCN(c2ccncc2)CC1	100
COc1ccc(C=NNc2nc3ccccc3[nH]2)cc1O	95
Nc1nc(N)c2c(Oc3cccnc3)cccc2n1	93
CCc1ccc(N2C(N)=NC(N)=NC2(C)C)cc1.Cl	94
CC(C)CCNc1nc(NCCCc2ccccc2)c2cc(O)ccc2n1	100
CCN(CC)CCN(Cc1ccc(-c2ccc(C(F)(F)F)cc2)cc1)C(=O)Cn1c(CCc2cccc(F)c2F)cc(=O)c2c1CCCC2.O=C(O)C(O)C(O)C(=O)O	100
N#Cc1cc(C(=O)c2cc(Cl)ccc2O)cn(-c2cccc(C(F)(F)F)c2)c1=O	87
CCc1cc2c(Sc3nc4ccccc4[nH]3)ncnc2s1	97
COc1ccc(Cc2cnc3nc(N)nc(N)c3c2C)cc1.Cl	90
CC(CN(C)C)C(=O)Nc1ccc(-c2ccc(-c3nc4ccccc4[nH]3)cc2)cc1 (stereo not drawn)	99
CC1(C)S(=O)(=O)CC(O)CS1(=O)=O	98
Cn1nccc1C(=O)NCCNCc1cccc(-c2cccc(-c3nc4cc(F)ccc4[nH]3)c2)c1.O=C(O)C(F)(F)F	100
Cc1[nH]c(C)c(-c2ccc(Oc3ccc(Cl)cc3)cc2)c(=O)c1Br	97

Structure (SMILES)	Inhibition [%]
Cn1nc(C(F)(F)F)c(-c2ccc(Br)cc2)c1NC(=O)Cc1ccccc1F	100
CC1CN(Cc2ccc(-c3ccc(-c4nc5cc(F)ccc5[nH]4)s3)cc2)CC(C)O1.O=C(O)C(F)(F)F (stereo not drawn)	88
O=C(/C=C/c1ccccc1O)N1CCC(CCN2CCC(c3c[nH]c4ccccc34)CC2)CC1	100
COc1ccc(-c2ccc(NC(=O)c3ccc(F)cc3)cc2)cc1CNC(C)C.O=C(O)C(F)(F)F	97
CC(C)c1cc(Oc2c(I)cc(CCCc3ncc[nH]3)cc2I)ccc1O.Cl	88
COc1ccc(NC(=O)/C=C/c2ccccc2Cl)cc1OCCN1CCC(c2nc3ccccc3[nH]2)CC1.Cl	92
COc1cccc2cc(C(=O)N[C@@H](CC(C)C)C(=O)N[C@H](C=NNC(=O)OC(C)(C)C)CC(C)C)oc12	88
Cl.N#Cc1ccc(-c2ccc(C(=O)Nc3ccc4c(c3)CCN(C3CCC3)CC4)nc2)cn1	85
O=[N+]([O-])c1cc2c(cc1C=NNc1nc(=Nc3ccccc3)[nH]c(=Nc3ccccc3)[nH]1)OCO2	98
COCCCNC(=O)[C@H]1CNCCN1C(=O)c1ccccc1.O=C(O)C(F)(F)F	97
Br.COc1cccc(OC)c1OCCCON1C(=N)N=C(N)NC1(C)C	95
CC(C)(CN)c1nc(-c2ccc(Cl)c(O)c2)c(-c2ccncc2)[nH]1.Cl	97
CCN(CC)CCNC(=O)c1ccc(NC(=O)c2cc(-c3ccncc3)nc3ccccc23)cc1	97
Cc1cc(N(C)CCCN2CCCCC2)nc(Nc2ccc(Cl)cc2)n1.Cl	100
Cc1cc(N/N=C/c2cccc([N+](=O)[O-])c2)c2cc(F)ccc2n1	100
Cn1nc(C(F)(F)F)c(-c2ccc(F)cc2)c1NC(=O)Nc1ccccc1	100
CC(=O)Nc1ccc(OCCN(Cc2ccccc2C(F)(F)F)c2ccc(C#N)c(C(F)(F)F)c2)c(Cl)c1	98
CC(C)C[C@H](NC(=O)[C@H](Cc1ccccc1)N(C[C@H](Cc1ccccc1)NC(=O)OC(C)(C)C)C(=O)C(F)(F)F)C(=O)NC1CCN(Cc2ccccc2)CC1	92
CN(C)Cc1ccc(-c2cc3c(Nc4ccc(OCc5cccc(F)c5)c(Cl)c4)ncnc3s2)[nH]1	100

These compounds were tested on Plasmodium falciparum (assay: GSK_TCMDC: Inhibition of Plasmodium falciparum Dd2 in whole red blood cells, using parasite LDH activity as an index of growth. Test compounds present at 2uM).
Assay type: functional

Structure (SMILES)	Inhibition [%]
CN(C(=O)/C=C/c1c(Cl)cccc1Cl)C1CCN(CCCCCNC(=O)/C=C/c2ccc(Cl)c(Cl)c2)CC1	62
Cc1cc(-c2ccc3c(c2)CCN(CCC2CCC(NC(=O)/C=C/c4ccc(F)cc4)CC2)CC3)on1.Cl (stereo not drawn)	47
Cc1ccc(C(CC(=O)Nc2nccs2)c2ccc(OC(C)C)cc2)cc1 (stereo not drawn)	90
O=C(Cn1c(CCc2cccc(F)c2F)cc(=O)c2ccccc21)N(CCN1CCCCC1)Cc1ccc(-c2ccc(C(F)(F)F)cc2)cc1.O=C(O)C(O)C(O)C(=O)O	59
NC1=NC(c2ccccc2)(c2ccccc2)C(=O)N1Cc1ccccc1Br.O=CO	38
Cc1cccc2nc(-c3cccc(-c4cccc(NC(=O)CNc5ccc(C(N)=O)cc5)c4)c3)[nH]c12	56
Cc1c(S(=O)(=O)Nc2ccc3nccc(N4CCN[C@H](C)C4)c3c2)sc2ccc(Cl)cc12.Cl	0
Cl.O=C(c1cccc(COc2ccc3c(c2)CCN(C2CCCC2)CC3)c1)N1CCN(c2ccncc2)CC1	35
COc1ccc(C=NNc2nc3ccccc3[nH]2)cc1O	13
Nc1nc(N)c2c(Oc3cccnc3)cccc2n1	0
CCc1ccc(N2C(N)=NC(N)=NC2(C)C)cc1.Cl	0
CC(C)CCNc1nc(NCCCc2ccccc2)c2cc(O)ccc2n1	95
CCN(CC)CCN(Cc1ccc(-c2ccc(C(F)(F)F)cc2)cc1)C(=O)Cn1c(CCc2cccc(F)c2F)cc(=O)c2c1CCCC2.O=C(O)C(O)C(O)C(=O)O	95
N#Cc1cc(C(=O)c2cc(Cl)ccc2O)cn(-c2cccc(C(F)(F)F)c2)c1=O	7
CCc1cc2c(Sc3nc4ccccc4[nH]3)ncnc2s1	98
COc1ccc(Cc2cnc3nc(N)nc(N)c3c2C)cc1.Cl	96
CC(CN(C)C)C(=O)Nc1ccc(-c2ccc(-c3nc4ccccc4[nH]3)cc2)cc1 (stereo not drawn)	83
CC1(C)S(=O)(=O)CC(O)CS1(=O)=O	9
Cn1nccc1C(=O)NCCNCc1cccc(-c2cccc(-c3nc4cc(F)ccc4[nH]3)c2)c1.O=C(O)C(F)(F)F	7
Cc1[nH]c(C)c(-c2ccc(Oc3ccc(Cl)cc3)cc2)c(=O)c1Br	96

Structure (SMILES)	Inhibition [%]
Cn1nc(C(F)(F)F)c(-c2ccc(Br)cc2)c1NC(=O)Cc1ccccc1F	100
CC1CN(Cc2ccc(-c3ccc(-c4nc5cc(F)ccc5[nH]4)s3)cc2)CC(C)O1.O=C(O)C(F)(F)F (stereo not drawn)	89
O=C(/C=C/c1ccccc1O)N1CCC(CCN2CCC(c3c[nH]c4ccccc34)CC2)CC1	15
COc1ccc(-c2ccc(NC(=O)c3ccc(F)cc3)cc2)cc1CNC(C)C.O=C(O)C(F)(F)F	28
CC(C)c1cc(Oc2c(I)cc(CCCc3ncc[nH]3)cc2I)ccc1O.Cl	1
COc1ccc(NC(=O)/C=C/c2ccccc2Cl)cc1OCCN1CCC(c2nc3ccccc3[nH]2)CC1.Cl	16
COc1cccc2cc(C(=O)N[C@@H](CC(C)C)C(=O)N[C@H](C=NNC(=O)OC(C)(C)C)CC(C)C)oc12	57
Cl.N#Cc1ccc(-c2ccc(C(=O)Nc3ccc4c(c3)CCN(C3CCC3)CC4)nc2)cn1	15
O=[N+]([O-])c1cc2c(cc1C=NNc1nc(=Nc3ccccc3)[nH]c(=Nc3ccccc3)[nH]1)OCO2	46
COCCCNC(=O)[C@H]1CNCCN1C(=O)c1ccccc1.O=C(O)C(F)(F)F	95
Br.COc1cccc(OC)c1OCCCON1C(=N)N=C(N)NC1(C)C	96
CC(C)(CN)c1nc(-c2ccc(Cl)c(O)c2)c(-c2ccncc2)[nH]1.Cl	98
CCN(CC)CCNC(=O)c1ccc(NC(=O)c2cc(-c3ccncc3)nc3ccccc23)cc1	2
Cc1cc(N(C)CCCN2CCCCC2)nc(Nc2ccc(Cl)cc2)n1.Cl	82
Cc1cc(N/N=C/c2cccc([N+](=O)[O-])c2)c2cc(F)ccc2n1	99
Cn1nc(C(F)(F)F)c(-c2ccc(F)cc2)c1NC(=O)Nc1ccccc1	99
CC(=O)Nc1ccc(OCCN(Cc2ccccc2C(F)(F)F)c2ccc(C#N)c(C(F)(F)F)c2)c(Cl)c1	78
CC(C)C[C@H](NC(=O)[C@H](Cc1ccccc1)N(C[C@H](Cc1ccccc1)NC(=O)OC(C)(C)C)C(=O)C(F)(F)F)C(=O)NC1CCN(Cc2ccccc2)CC1	82
CN(C)Cc1ccc(-c2cc3c(Nc4ccc(OCc5cccc(F)c5)c(Cl)c4)ncnc3s2)[nH]1	84
